Laboratory results as given in PubChem BioAssay AID504374 (National Center for Advancing Translational Sciences (NCATS), 2011).
Among all 1,500 compounds or so, about 100 (6.7%) were called active. Inconclusive results (about 7%) are left out. The call rests on the fitted dose curve; in most records, active means well fitted inhibition curve with a large enough effect; inconclusive means small, poorly fitted or top-dose-only effect, or effect the other way; inactive means flat fitted curve, though single readings scatter. The full list was thinned out, with actives kept by preference.

Target: Runt-related transcription factor 1 (Homo sapiens) + Core-binding factor subunit beta (Homo sapiens) (UniProt Q01196+Q13951)
Test: qHTS Assay for Compounds Blocking the Interaction Between CBF-beta and RUNX1 for the Treatment of Acute Myeloid Leukemia: Hit Validation; further: nearly all actives have a fitted effect of over 60% in size
Conditions: AlphaScreen CBFb-His/RUNX1-biotin binding; series mostly up to 59.8 µM; activity, negative = inhibition: at the top concentration
Excerpt: NIH Chemical Genomics Center [NCGC]
NIH Molecular Libraries Probe Production centers Network [MLPCN]
Assay Submitter (PI): Paul Liu
Core Binding Factor (CBF) abnormalities are associated with 20-25% of all acute myeloid leukemias (AML), of which 5-10% are further sub classified as acute myelomonocytic leukemia with eosinophilia, also known as M4Eo in the FAB classification scheme. This subtype of leukemia is usually associated with chromosome 16 inversion (p13:q22). Chromosome 16 inversion results in formation of the fusion oncogene CBFB-MYH11, which encodes the fusion protein CBF-beta-SMMHC.
It has been hypothesized that the interference of CBF-beta and RUNX1 binding could have therapeutic implications for patients with CBF mediated leukemias. We developed a CBF-beta and RUNX1 binding assay in AlphaScreenTM format and optimized it for high throughput screening to search for inhibitors. The goal of this project is to screen MLPCN's compound collection (MLSMR) for identifying the inhibitors of the interaction between CBF-beta and RUNX1 proteins as research probes. If these probes work well in the animal models, the ultimate goal of this project is to development a new drug treatment for this disease.
This assay can not be used to assess how apparent inhibitors interfere with protein binding, and whether inhibitors specifically bind to either protein. Disruption of this protein-protein interaction, through any mechanism, is the intended target activity.
The present data set was run to confirm the activity of hits from the primary screen.
NCGC Assay Protocol Summary:
Step, Parameter, Description
(1) Reagent, 3 uL CBFb-His/RUNX1-biotin mix incubated together for 20 minutes at room temperature (30 nM each)
(2) Compound or control, 23 nL compound stock solution
(3) Incubation, 15 minutes at Room temperature
(4) Reagent, 1 uL 50 ng each of beads (Nickel beads and streptavidin beads)
(5) Incubation, 90 minutes at Room temperature
(6) Detection, Excitation=365 nm Emission=440 nm, Envision reader in AlphaScreenTM mode
Keywords: MLSMR, MLPCN, NIH Roadmap, qHTS, NCGC, Core binding factor, CBF, CBF-beta, Acute myeloid leukemia
On the % scale 0 is the no-effect control and ±100 the full control effect; potency means the concentration at half of the fitted maximal effect.

Runt-related transcription factor 1 (Homo sapiens) + Core-binding factor subunit beta (Homo sapiens), sequence (Q01196 whole entry, looked up): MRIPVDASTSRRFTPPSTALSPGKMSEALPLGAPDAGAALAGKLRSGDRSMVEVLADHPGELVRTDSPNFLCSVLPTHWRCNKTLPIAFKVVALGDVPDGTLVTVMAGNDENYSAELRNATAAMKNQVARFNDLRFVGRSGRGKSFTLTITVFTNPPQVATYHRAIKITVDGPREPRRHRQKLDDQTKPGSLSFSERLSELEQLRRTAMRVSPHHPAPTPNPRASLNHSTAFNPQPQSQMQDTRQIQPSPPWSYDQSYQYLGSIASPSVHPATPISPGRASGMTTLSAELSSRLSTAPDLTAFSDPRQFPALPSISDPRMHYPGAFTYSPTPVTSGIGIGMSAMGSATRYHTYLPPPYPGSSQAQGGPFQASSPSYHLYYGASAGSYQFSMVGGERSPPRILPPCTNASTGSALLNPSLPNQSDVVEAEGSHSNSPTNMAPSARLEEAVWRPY
Runt-related transcription factor 1 (Homo sapiens) + Core-binding factor subunit beta (Homo sapiens), sequence (Q13951 whole entry, looked up): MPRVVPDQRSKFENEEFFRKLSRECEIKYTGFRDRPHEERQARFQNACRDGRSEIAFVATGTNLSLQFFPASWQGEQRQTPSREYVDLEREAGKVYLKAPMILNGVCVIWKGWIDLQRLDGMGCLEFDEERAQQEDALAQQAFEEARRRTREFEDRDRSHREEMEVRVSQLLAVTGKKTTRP

activity, negative = inhibition, inactive:
Cc1cc(C)nc(N2N=C(C(F)(F)F)CC2=O)n1 2.96%
Cn1c(=O)c([N+](=O)[O-])c(NCC2CCCO2)c2ccccc21 (configuration not stated) -0.834%
CC(C)(C)C(=O)Nc1ccc(NC(=O)C(C)(C)C)cc1 10.3%
COc1ccc(C(=O)/C=C/Nc2cc(C)ccn2)cc1 -3.04%
O=[N+]([O-])c1ccc2c(c1)S(=O)c1ccccc1-2 (configuration not stated) -4.82%
CC1CN(S(=O)(=O)c2cccc(C(F)(F)F)c2)CC(C)O1 (configuration not stated) -0.629%
CCCCCCC(=O)N(O)C1CC(=O)N(c2ccc(F)cc2)C1=O (configuration not stated) -2.04%
CCOC(=O)c1nn(-c2ccc([N+](=O)[O-])cc2)cc1O -0.376%
O=C(NNC(=S)NC1CC2C=CC1C2)c1ccncc1 (configuration not stated) 8.75%
CN1CCN(C(=O)Nc2cccc(-c3ccccc3)c2)CC1 1.01%
CCC1(C)N=C(N)Nc2nc3cc(C)c(C)cc3n21 (configuration not stated) -2.57%
O=C(N/N=C/c1ccncc1)c1cnccn1 -5.76%
Cc1oc(S(=O)(=O)N2CCCCC2)cc1NC(=O)Nc1ccc(F)cc1 -4.08%
COc1ccc(Nc2cc(=O)n(-c3ccccc3)c3c2c(=O)n(C)c(=O)n3C)cc1 7.59%
Cc1nnn(C23C[C@@H]4C[C@@H](CC(C(=O)N5CCN(c6ccccc6)CC5)(C4)C2)C3)n1 -5.35%
CC(C)CC1C2C(=O)N(c3ccccc3)C(=O)C2ON1c1ccccc1 (configuration not stated) 0.251%
CN(C)c1ccc(N2C(=O)CC(c3ccccc3)CC2=O)cc1 -1.11%
CN(C)NC(=S)NC1CCS(=O)(=O)C1 (configuration not stated) 1.34%
CCOP(=O)(c1ccc(N(C)C)cc1)C(O)c1cccnc1 (configuration not stated) -3.85%
Cc1cc(NC(=O)Nc2cc(Cl)ccc2C)no1 7.12%
Cn1c(=O)c2c(nc(N3CCOCC3)n2C/C=C/c2ccccc2)n(C)c1=O -3.33%
Cc1oc(S(=O)(=O)N2CCCC2)cc1C(=O)Nc1ccc(F)cc1 -4.36%
COC(=O)CC1=C(C(=O)OC)[C@@H](c2ccccc2[N+](=O)[O-])C(C#N)=C(N)O1 3.04%
COc1ccc(NC(=O)CCC(=O)N/N=C/c2ccncc2)cc1 4.92%
CCC1(CC)Nc2ccccc2C(=O)N1c1ccc(OC)cc1 -2.48%
Cc1cc(C)n2cnnc2n1 -3.07%
CC(C)(C)c1csc(Sc2ccc([N+](=O)[O-])cn2)n1 3%
CCNC(=O)COC(=O)c1cc(S(=O)(=O)N2CCCCC2)ccc1C -10.6%
CCOC(=O)N1CCc2c(sc3nc[nH]c(=O)c23)C1 -4.17%
O=C(/C=C/c1ccccc1)Nc1cccnc1Oc1ccccc1F -4.55%
CC1=[N+](C)N(c2ccccc2)C(=O)C1N=C/C=C/c1ccccc1 (configuration not stated) 7.59%
C/C(O)=C(\C#N)P(=O)(c1ccccc1)c1ccccc1 10.4%
Fc1ccc(-c2cc(-c3cccs3)cc(-c3ccccc3)n2)cc1 -3.64%
O=C(Oc1ccc2c(c1)O/C(=C\c1ccncc1)C2=O)c1cccs1 -8.69%
Cc1ccc(/C=N/n2c(-c3ccncc3)n[nH]c2=S)s1 7.78%
O=C(O)c1ccc(/C=N\Nc2ccc(S(=O)(=O)N3CCOCC3)cc2[N+](=O)[O-])cc1 -6.64%
CC(=O)c1cnn(-c2ccc(Cl)c(Cl)c2Cl)c1C -3.5%
NC(=O)C1CCN(c2c([N+](=O)[O-])cc(C(F)(F)F)cc2[N+](=O)[O-])CC1 -3.87%
CC1CC(C)(C)OC(C[N+]2(C)CCCCC2)O1 (configuration not stated) -0.393%
CC(C)c1nc(C#N)c(NN)o1 -5.01%
COc1ccc2c(C)cc(C)nc2n1 6.91%
Cc1cccc(-c2n[nH]c(=S)n2/N=C/c2cccs2)c1 -7.44%
COc1ccc(/C=N/NC(=O)c2cnccn2)c(OC)c1OC -4.33%
Cc1ccc(C(=O)CSc2nnc(-c3snnc3C)n2C2CC2)cc1 5.91%
COC(=O)CNC(=O)CSc1ccccn1 6.43%

Potency, active:
O=S(=O)(c1ccc2nc(-c3ccco3)c(-c3ccco3)nc2c1)N1CCOCC1 5.46 µM
Cc1c2c(c(O)c3c(O)cccc13)C(=O)O[C@H]2C1C(N(C)C)C(O)=C(C(N)=O)C(=O)[C@H]1O (some centres not stated) 0.631 µM
O=C(O)C1=CC(=C(c2ccc(O)c(C(=O)O)c2)c2ccc(O)c(C(=O)O)c2)C=CC1=O 1.78 µM
COc1ccc(Oc2nc(-c3ccccn3)ncc2OC)cc1 12.6 µM
Oc1ccc(/C=N/NC(=S)Nc2cccnc2)c(O)c1 1.58 µM
COc1cccc2c1NC(C(=O)O)C1CC=CC21 (configuration not stated) 14.1 µM
c1ccc(-c2nnc(-c3ccccn3)nc2NC2CCCCC2)cc1 2.24 µM
Oc1cccc(O)c1O 3.97 µM
c1ccc(-c2ccccn2)nc1 7.94 µM
CC/C(=C(\c1ccccc1)c1ccc(OCCN(C)C)cc1)c1ccccc1 24.4 µM
O=c1[nH]cc(I)cc1I 17.3 µM
O=C(CSc1ccc(-c2ccccn2)nn1)NCc1ccccc1 5.62 µM
